Outcome and AC50 data for 31 molecules are collected here from PubChem BioAssay (EPA / NIEHS).

Each structure is given as a SMILES string. Records with an inconclusive call do not appear. Calls of active or inactive are those of the source. Rule for the calls: active = hit-call score of the fitted dose curve at least 0.9, where 1 is the maximum; inconclusive = response in the unintended direction; inactive = score below 0.9.

The nature of experiment [1]: NVS_IC_rCaDHPRCh_L: NovaScreen (NVS) Ion Channel Assay for rat Calcium Channel, Type L, Dihydropyridine Site (CaDHPRCh_L) (AID 2283320). Summed up:
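Rat cortex membrane preparation; dihydropyridine-site radioligand displacement read 1 h post-dose by filtration and scintillation. Primary single-point screen 25 uM in duplicate, then concentration series to 50 uM maximum; DMSO as negative control.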

In experiment [2] the target is rat Gamma-Aminobutyric Acid Type A Receptor, Non-Selective (GABAR-NonSelective), Gabra1 (gene 29705) (UniProt P62813). Briefly: NVS_LGIC_rGABAR_NonSelective: NovaScreen (NVS) Ligand-Gated Ion Channel Assay for rat Gamma-Aminobutyric Acid Type A Receptor, Non-Selective (GABAR-NonSelective) (AID 2283326). The procedure:
NVS_LGIC_rGABAR_NonSelective is a biochemical, single-readout assay that uses extracted gene-proteins from Rat whole brain in a tissue-based cell-free assay. Measurements were taken 1 hour after chemical dosing in a 48-well plate.NVS_LGIC_rGABAR_NonSelective is one of one assay component(s) measured or calculated from the NVS_LGIC_rGABAR_NonSelective assay. It is designed to make measurements of radioligand binding, a form of binding reporter, as detected with scintillation counting signals by Filter-based radiodetection technology.Data from the assay component NVS_LGIC_rGABAR_NonSelective was analyzed into 1 assay endpoint. This assay endpoint, NVS_LGIC_rGABAR_NonSelective, was analyzed in the positive analysis fitting direction relative to DMSO as the negative control and baseline of activity. Using a type of binding reporter, loss-of-signal activity can be used to understand changes in the binding as they relate to the gene Gabra1. Furthermore, this assay endpoint can be referred to as a primary readout, because the performed assay has only produced 1 assay endpoint. To generalize the intended target to other relatable targets, this assay endpoint is annotated to the ion channel intended target family, where the subfamily is ligand-gated ion channel. […]

Experiment [3] has as its target human Peripheral-type Benzodiazepine Receptor (PBR), TSPO (gene 706) (UniProt P30536). The experiment is described as follows: NVS_MP_hPBR: NovaScreen (NVS) Membrane Protein Assay for human Peripheral-type Benzodiazepine Receptor (PBR) (AID 2283331).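 Note: hits reduce radioligand binding relative to DMSO baseline.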 A digest of the protocol:
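Cell-free binding to human colonic membrane preparations measured by filter-based scintillation counting after 1 h. Compounds first run at 25 uM in duplicate, then concentration series for actives; signal loss against DMSO baseline.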

For experiment [4], the target named is Sodium channel protein type 1 subunit alpha (Rattus norvegicus) (UniProt P04774). Briefly: NVS_IC_rNaCh_site2: NovaScreen (NVS) Ion Channel Assay for rat Sodium Channel, Site 2 (NaCh) (AID 2283322).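 Note: hit means loss of radioligand binding signal relative to DMSO so AC50 marks displacement.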 Summed up: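 Initial duplicate single-point testing at 25 uM, followed by concentration-response runs for actives. Binding of radioligand to rat forebrain membranes quantified after 1 h via filter-based radiodetection.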

Experiment [5] deals with rat Glutamate, AMPA Site (AMPA), Gria1 (gene 50592) (UniProt P19490). The experiment is described as follows: NVS_LGIC_rAMPA: NovaScreen (NVS) Ligand-Gated Ion Channel Assay for rat Glutamate, AMPA Site (AMPA) (AID 2283324). As to the method: NVS_LGIC_rAMPA is a biochemical, single-readout assay that uses extracted gene-proteins from Rat forebrain membranes in a tissue-based cell-free assay. Measurements were taken 1 hour after chemical dosing in a 48-well plate.NVS_LGIC_rAMPA is one of one assay component(s) measured or calculated from the NVS_LGIC_rAMPA assay. It is designed to make measurements of radioligand binding, a form of binding reporter, as detected with scintillation counting signals by Filter-based radiodetection technology.Data from the assay component NVS_LGIC_rAMPA was analyzed into 1 assay endpoint. This assay endpoint, NVS_LGIC_rAMPA, was analyzed in the positive analysis fitting direction relative to DMSO as the negative control and baseline of activity. Using a type of binding reporter, loss-of-signal activity can be used to understand changes in the binding as they relate to the gene Gria1. Furthermore, this assay endpoint can be referred to as a primary readout, because the performed assay has only produced 1 assay endpoint. To generalize the intended target to other relatable targets, this assay endpoint is annotated to the ion channel intended target family, where the subfamily is ligand-gated ion channel.
Binding assays used specific radioligands (tritiated, iodinated) with non-radioactive competitive displacement ligands in agonist or antagonist protocols (as indicated) and various reference compounds and inhibitors to titrate specific binding to receptors and transporters. Most enzyme assays (CYPs, kinases, phosphatases, proteases, HDACs) used recombinant protein and specific substrates (fluorescence mostly, some colorimetric and radioactive) and inhibitors, followed by a biochemical separation of substrate and product. All assays for the biochemical HTS were initially run in duplicate at a single concentration (10 uM for CYP450 assays and 25 uM for all others). […]

Experiment [6] deals with bovine Gamma-Aminobutyric Acid Type A Receptor BDZ, alpha 1 site (GABARa1), GABRA1 (gene 780973) (UniProt P08219). The experiment is described as follows: NVS_LGIC_bGABARa1: NovaScreen (NVS) Ligand-Gated Ion Channel Assay for bovine Gamma-Aminobutyric Acid Type A Receptor BDZ, alpha 1 site (GABARa1) (AID 2283321). As to the method: NVS_LGIC_bGABARa1 is a biochemical, single-readout assay that uses extracted gene-proteins from Bovine cortical membranes in a tissue-based cell-free assay. Measurements were taken 0.75 hour after chemical dosing in a 48-well plate.NVS_LGIC_bGABARa1 is one of one assay component(s) measured or calculated from the NVS_LGIC_bGABARa1 assay. It is designed to make measurements of radioligand binding, a form of binding reporter, as detected with scintillation counting signals by Filter-based radiodetection technology.Data from the assay component NVS_LGIC_bGABARa1 was analyzed into 1 assay endpoint. This assay endpoint, NVS_LGIC_bGABARa1, was analyzed in the positive analysis fitting direction relative to DMSO as the negative control and baseline of activity. Using a type of binding reporter, loss-of-signal activity can be used to understand changes in the binding as they relate to the gene GABRA1. Furthermore, this assay endpoint can be referred to as a primary readout, because the performed assay has only produced 1 assay endpoint. To generalize the intended target to other relatable targets, this assay endpoint is annotated to the ion channel intended target family, where the subfamily is ligand-gated ion channel.
Binding assays used specific radioligands (tritiated, iodinated) with non-radioactive competitive displacement ligands in agonist or antagonist protocols (as indicated) and various reference compounds and inhibitors to titrate specific binding to receptors and transporters. Most enzyme assays (CYPs, kinases, phosphatases, proteases, HDACs) used recombinant protein and specific substrates (fluorescence mostly, some colorimetric and radioactive) and inhibitors, followed by a biochemical separation of substrate and product. All assays for the biochemical HTS were initially run in duplicate at a single concentration (10 uM for CYP450 assays and 25 uM for all others). Assay-chemical combinations meeting a pre-defined threshold (e.g., 30% inhibition and other criteria defined below) were then run in singleton concentration-response format with maximum concentration of 20 uM for CYPs and 50 uM for all others. Each assay was run with positive and negative controls, and concurrent controls on every plate. The follow-up (secondary) screen tested active chemical-pairs in concentration series, as well as a few additional assays not tested in the primary screen, some selected negative inactives, and several cases re-run in the concentration series for confirmatory purposes.

In experiment [7] the target is human Androgen Receptor (AR), AR (gene 367) (UniProt P10275). Briefly: NVS_NR_hAR: NovaScreen (NVS) Nuclear Receptor Binding Assay for human Androgen Receptor (AR) (AID 2283332). Summed up: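 Radioligand competitive binding, scintillation read-out, in cell-free extract from LnCAP, measured 20 h after dosing. Screened first in duplicate at 25 uM, then concentration series for actives; activity fitted against DMSO.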

Experiment [8] has as its target human Serotonin, 5-Hydroxytryptamine Receptor 3 (5HT3), HTR3A (gene 3359) (UniProt P46098). Briefly: NVS_LGIC_h5HT3: NovaScreen (NVS) Ligand-Gated Ion Channel Assay for human Serotonin, 5-Hydroxytryptamine Receptor 3 (5HT3) (AID 2283325). Summed up:
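Initially tested at 25 uM in duplicate, then up to 50 uM in concentration-response for actives, compounds competed with a radioligand for HEK293-derived human 5-HT3 receptor. Bound counts were measured by filtration and scintillation at 1 h; loss of signal versus DMSO.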

Experiment [9] addresses rat Glutamate, NMDA Agonist Site (GluNMDA), Grin1 (gene 24408) (UniProt P35439). Briefly: NVS_LGIC_rGluNMDA_Agonist: NovaScreen (NVS) Ligand-Gated Ion Channel Assay for rat Glutamate, NMDA Agonist Site (GluNMDA) (AID 2283327). Summed up:
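Radioligand displacement at the agonist site on rat forebrain membrane preparations, read by filter scintillation after 1 h. Chemicals were first run at 25 uM in duplicate; those passing threshold were titrated to a 50 uM maximum.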

Experiment [10] deals with rat Oxytocin Receptor (OXT), Oxtr (gene 25342) (UniProt P70536). The experiment is described as follows: NVS_GPCR_rOXT: NovaScreen (NVS) G Protein-Coupled Receptor Assay for rat Oxytocin Receptor (OXT) (AID 2283330). Summed up: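 Binding to rat uterine membrane receptor was followed by scintillation counting of filter-trapped radioligand after 1 h. A 25 uM duplicate single-point screen preceded concentration series with a top of 50 uM. Signal loss was analysed relative to DMSO.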
Chain of rat Oxytocin Receptor (OXT), Oxtr (gene 25342) (P70536 whole entry, looked up): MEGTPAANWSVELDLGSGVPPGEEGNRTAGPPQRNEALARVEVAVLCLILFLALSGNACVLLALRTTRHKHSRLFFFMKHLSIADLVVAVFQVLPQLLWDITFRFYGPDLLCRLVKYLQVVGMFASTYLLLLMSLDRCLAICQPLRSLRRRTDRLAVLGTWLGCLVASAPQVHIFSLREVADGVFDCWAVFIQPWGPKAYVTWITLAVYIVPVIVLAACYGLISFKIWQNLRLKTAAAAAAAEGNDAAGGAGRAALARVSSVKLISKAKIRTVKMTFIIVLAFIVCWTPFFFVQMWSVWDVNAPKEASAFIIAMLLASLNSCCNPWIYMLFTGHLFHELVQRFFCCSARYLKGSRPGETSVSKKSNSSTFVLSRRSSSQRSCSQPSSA

Chain of rat Glutamate, AMPA Site (AMPA), Gria1 (gene 50592) (P19490 whole entry, looked up): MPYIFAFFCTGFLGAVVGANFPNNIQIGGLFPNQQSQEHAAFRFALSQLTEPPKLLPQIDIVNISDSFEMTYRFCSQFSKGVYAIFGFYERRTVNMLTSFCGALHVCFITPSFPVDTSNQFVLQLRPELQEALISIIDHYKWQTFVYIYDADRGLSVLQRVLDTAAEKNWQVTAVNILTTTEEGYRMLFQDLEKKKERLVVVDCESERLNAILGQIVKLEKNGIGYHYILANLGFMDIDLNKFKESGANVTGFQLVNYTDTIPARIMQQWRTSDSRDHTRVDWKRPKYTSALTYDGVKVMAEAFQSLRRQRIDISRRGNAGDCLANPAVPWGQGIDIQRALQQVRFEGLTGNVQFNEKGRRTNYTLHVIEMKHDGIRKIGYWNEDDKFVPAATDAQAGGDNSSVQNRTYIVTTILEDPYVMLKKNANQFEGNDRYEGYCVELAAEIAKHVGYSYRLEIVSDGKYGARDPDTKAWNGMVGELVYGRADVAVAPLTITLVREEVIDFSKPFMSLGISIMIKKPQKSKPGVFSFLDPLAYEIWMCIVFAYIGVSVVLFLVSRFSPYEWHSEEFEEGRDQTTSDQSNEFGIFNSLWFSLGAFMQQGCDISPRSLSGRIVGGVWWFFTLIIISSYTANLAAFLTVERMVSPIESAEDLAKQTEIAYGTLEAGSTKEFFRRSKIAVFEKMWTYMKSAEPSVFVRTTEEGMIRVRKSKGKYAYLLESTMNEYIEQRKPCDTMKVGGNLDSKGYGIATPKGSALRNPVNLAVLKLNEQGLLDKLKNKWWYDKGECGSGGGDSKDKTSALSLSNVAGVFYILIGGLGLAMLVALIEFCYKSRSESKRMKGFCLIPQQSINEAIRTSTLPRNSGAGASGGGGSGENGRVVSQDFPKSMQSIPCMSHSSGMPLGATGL
Chain of human Serotonin, 5-Hydroxytryptamine Receptor 3 (5HT3), HTR3A (gene 3359) (P46098 whole entry, looked up): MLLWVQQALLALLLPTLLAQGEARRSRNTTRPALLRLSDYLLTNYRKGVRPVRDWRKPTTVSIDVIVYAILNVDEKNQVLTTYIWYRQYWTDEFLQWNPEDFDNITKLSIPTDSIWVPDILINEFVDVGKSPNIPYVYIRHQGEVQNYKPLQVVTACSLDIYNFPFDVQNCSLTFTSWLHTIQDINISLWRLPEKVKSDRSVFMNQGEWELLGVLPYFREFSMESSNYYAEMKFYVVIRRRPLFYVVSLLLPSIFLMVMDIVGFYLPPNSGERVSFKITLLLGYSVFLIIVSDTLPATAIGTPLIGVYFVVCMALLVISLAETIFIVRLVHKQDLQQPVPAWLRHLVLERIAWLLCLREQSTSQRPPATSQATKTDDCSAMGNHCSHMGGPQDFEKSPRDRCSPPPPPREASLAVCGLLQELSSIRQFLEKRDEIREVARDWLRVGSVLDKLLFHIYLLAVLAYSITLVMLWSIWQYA
Chain of human Peripheral-type Benzodiazepine Receptor (PBR), TSPO (gene 706) (P30536 whole entry, looked up): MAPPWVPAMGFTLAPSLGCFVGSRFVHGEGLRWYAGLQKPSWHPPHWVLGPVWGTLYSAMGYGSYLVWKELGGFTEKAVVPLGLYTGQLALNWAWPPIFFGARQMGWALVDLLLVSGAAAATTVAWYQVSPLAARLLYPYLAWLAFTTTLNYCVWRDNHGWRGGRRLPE
Chain of bovine Gamma-Aminobutyric Acid Type A Receptor BDZ, alpha 1 site (GABARa1), GABRA1 (gene 780973) (P08219 whole entry, looked up): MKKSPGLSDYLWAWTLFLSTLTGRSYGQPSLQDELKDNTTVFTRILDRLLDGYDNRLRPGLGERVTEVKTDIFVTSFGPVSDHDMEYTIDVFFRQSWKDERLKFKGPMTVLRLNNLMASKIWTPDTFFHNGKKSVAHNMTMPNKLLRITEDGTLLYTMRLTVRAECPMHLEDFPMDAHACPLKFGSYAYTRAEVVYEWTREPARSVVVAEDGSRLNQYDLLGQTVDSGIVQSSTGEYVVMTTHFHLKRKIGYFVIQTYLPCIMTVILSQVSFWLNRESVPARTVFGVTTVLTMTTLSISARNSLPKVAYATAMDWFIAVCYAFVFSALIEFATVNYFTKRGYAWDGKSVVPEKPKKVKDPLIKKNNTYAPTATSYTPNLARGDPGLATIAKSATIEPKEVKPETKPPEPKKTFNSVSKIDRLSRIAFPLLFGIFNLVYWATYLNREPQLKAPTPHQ
Chain of human Androgen Receptor (AR), AR (gene 367) (P10275 whole entry, looked up): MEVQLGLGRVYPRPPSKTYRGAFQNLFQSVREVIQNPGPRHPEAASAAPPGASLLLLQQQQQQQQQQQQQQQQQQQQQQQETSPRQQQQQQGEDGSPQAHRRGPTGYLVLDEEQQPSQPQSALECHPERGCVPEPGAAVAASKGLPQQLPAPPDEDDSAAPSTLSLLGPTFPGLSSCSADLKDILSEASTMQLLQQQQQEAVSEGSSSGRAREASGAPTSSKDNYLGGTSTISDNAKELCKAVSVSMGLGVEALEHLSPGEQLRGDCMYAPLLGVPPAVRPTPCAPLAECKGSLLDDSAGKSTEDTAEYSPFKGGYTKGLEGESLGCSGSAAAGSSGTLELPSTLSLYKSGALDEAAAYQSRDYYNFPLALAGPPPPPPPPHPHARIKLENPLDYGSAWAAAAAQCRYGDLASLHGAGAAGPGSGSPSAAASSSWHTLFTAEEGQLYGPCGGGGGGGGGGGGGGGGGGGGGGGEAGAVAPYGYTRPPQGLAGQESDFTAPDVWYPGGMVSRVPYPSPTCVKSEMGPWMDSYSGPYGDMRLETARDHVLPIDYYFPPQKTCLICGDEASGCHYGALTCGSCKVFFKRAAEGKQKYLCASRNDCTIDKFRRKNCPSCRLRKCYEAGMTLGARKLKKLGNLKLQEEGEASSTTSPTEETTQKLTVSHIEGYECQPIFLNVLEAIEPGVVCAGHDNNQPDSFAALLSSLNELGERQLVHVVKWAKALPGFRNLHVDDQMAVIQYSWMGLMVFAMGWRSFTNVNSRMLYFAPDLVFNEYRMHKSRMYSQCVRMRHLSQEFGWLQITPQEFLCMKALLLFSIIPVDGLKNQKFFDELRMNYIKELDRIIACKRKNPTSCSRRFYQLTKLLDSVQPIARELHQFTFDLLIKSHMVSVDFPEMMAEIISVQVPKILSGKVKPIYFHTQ
Chain of rat Gamma-Aminobutyric Acid Type A Receptor, Non-Selective (GABAR-NonSelective), Gabra1 (gene 29705) (P62813 whole entry, looked up): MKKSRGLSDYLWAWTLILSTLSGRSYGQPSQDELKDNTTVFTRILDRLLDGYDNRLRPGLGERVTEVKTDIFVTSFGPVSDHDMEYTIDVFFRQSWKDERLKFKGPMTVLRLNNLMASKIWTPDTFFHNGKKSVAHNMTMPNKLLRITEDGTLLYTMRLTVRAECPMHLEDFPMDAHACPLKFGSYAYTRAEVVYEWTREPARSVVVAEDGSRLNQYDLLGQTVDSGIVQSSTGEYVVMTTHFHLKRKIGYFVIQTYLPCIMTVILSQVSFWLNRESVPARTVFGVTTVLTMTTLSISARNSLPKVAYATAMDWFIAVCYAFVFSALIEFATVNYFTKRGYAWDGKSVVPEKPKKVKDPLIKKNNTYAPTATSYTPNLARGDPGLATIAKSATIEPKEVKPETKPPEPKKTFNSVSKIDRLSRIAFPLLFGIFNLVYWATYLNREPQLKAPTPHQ

As to `COC(=O)c1c(C(F)F)nc(C(F)(F)F)c(C2=NCCS2)c1CC(C)C`, the result in experiment [1], in experiment [2] and in [3] was inactive.
`CCCN(CC)CC1COC2(CCC(C(C)(C)C)CC2)O1` (stereo not given): the AC50 in [4] is 0.822 µM (active).
For `N#Cc1c[nH]cc1-c1cccc2c1OC(F)(F)O2`, the result in experiment [4] and in experiment [3] was inactive.
Regarding `CCNC(=O)NC(=O)C(C#N)=NOC`, the molecule was called inactive in experiment [4] and in [5].
With `Cc1cc(C)nc(Nc2ccccc2)n1`, the molecule was classed as inactive in experiment [4].
`CCCCOCN(C(=O)CCl)c1c(CC)cccc1CC`: the values for the AC50 in [1] and in experiment [3] were 9.86 µM (active) and 6.37 µM (active), respectively.
As for `CCCCC(C#N)(Cn1cncn1)c1ccc(Cl)cc1` (stereo not given), the outcome in [1] and in experiment [3] was inactive. For the same molecule, the AC50 in [4] was 25 µM (active).
As for `CC1(C)C(C=C(Cl)Cl)C1C(=O)OC(C#N)c1cccc(Oc2ccccc2)c1` (stereo not given), the AC50 is 9.51 µM (active) in experiment [1] and 14.9 µM (active) in experiment [3].
In the case of `CO/N=C(/C1=NOCCO1)c1ccccc1Oc1ncnc(Oc2ccccc2Cl)c1F`, the result in experiment [1] was inactive.
For the molecule `Nc1c(Cl)c(F)nc(OCC(=O)O)c1Cl`, the outcome in experiment [6] was inactive.
The same measure, in the same setting: with `COP(=O)(OC)O/C(C)=C/C(=O)N(C)C` the entry was “inactive”.
For the molecule `O=C(Nc1ccccc1-c1ccc(Cl)cc1)c1cccnc1Cl`, the molecule was classed as inactive in experiment [6] and in experiment [3].
On to `N#Cc1c(Cl)cccc1Cl`, for which the AC50 in experiment [4] was 38.2 µM (active).
For the molecule `N#CN=C1SCCN1Cc1ccc(Cl)nc1`, the molecule was classed as inactive in [6].
Consider `COP(=S)(OC)SCn1nnc2ccccc2c1=O`, for which the AC50 is 10.1 µM (active) in [6], 17.5 µM (active) in experiment [3] and 10.9 µM (active) in experiment [7].
Take `CC(C)(C)C(=O)C(Oc1ccc(Cl)cc1)n1cncn1` (stereo not given): in experiment [4], the molecule was classed as inactive. For the same molecule, the AC50 in [3] is 44 µM (active).
With `CC(C)C1(C)N=C(c2ncccc2C(=O)O)NC1=O` (stereo not given), the result in experiment [4] was inactive.
Take `Cn1c(-c2ccccc2)cc(-c2ccccc2)[n+]1C`: in [4], the AC50 is 2.36 µM (active).
Take `CCN(CC)C(=O)C(C)Oc1cccc2ccccc12` (stereo not given): in experiment [4], the molecule was called inactive. Also, the half-maximal activity concentration (AC50) in [3] is 1.11 µM (active).
In the case of `CS(=O)(=O)c1cc(C(F)(F)F)ccc1C(=O)c1cnoc1C1CC1`, the molecule was called inactive in experiment [6] and in [8].
With `CCOC(=O)C(C)OC(=O)c1cc(Oc2ccc(C(F)(F)F)cc2Cl)ccc1[N+](=O)[O-]` (stereo not given), the AC50 in [1] is 25 µM (active); in [3] it was 8.41 µM (active).
Take `CC1(C)C(C(=O)OC(C#N)c2cccc(Oc3ccccc3)c2)C1(C)C` (stereo not given): the outcome in experiment [6], in experiment [8] and in [3] was inactive.
Take `CN=C=S`: the molecule was classed as inactive in experiment [5] and in [9].
For `C=C(C)CN(CC)c1c([N+](=O)[O-])cc(C(F)(F)F)cc1[N+](=O)[O-]`, the molecule was called inactive in [5].
Turning to `Cc1c(COC(=O)[C@@H]2[C@H](/C=C(\Cl)C(F)(F)F)C2(C)C)cccc1-c1ccccc1`, the molecule was called inactive in [8].
Take `CC1(C)CCC(=Cc2ccc(Cl)cc2)C1(O)Cn1cncn1` (stereo not given): the molecule was called inactive in [8]. Also, the half-maximal activity concentration (AC50) in [7] is 0.955 µM (active).
Take `COC(=O)NS(=O)(=O)c1ccc(N)cc1`: in experiment [2], the molecule was called inactive.
On to `CC(C)N1C(=O)c2ccccc2NS1(=O)=O`, for which, in [9], the result was inactive.
Take `O=P(O)(O)CCCl`: in [10], the outcome was inactive.
Still for that read-out and setting: with `CC(C)NC(=O)N1CC(=O)N(c2cc(Cl)cc(Cl)c2)C1=O` the entry was “inactive”.
As to `CCCCC(O)(Cn1cncn1)c1ccc(Cl)cc1Cl` (stereo not given), in [7], the AC50 is 18 µM (active).
